Measured values from PubChem BioAssay (NCI).
Compounds without any hit were thinned out: in the full panel of roughly 83,000, 20% have a hit.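 Negative percent growth values reflect cell death: -40 means 40% of the cells present at the start died, and -100 means all died.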 Calls of active or inactive are those of the source. How the source made its calls: active means growth percent below 10; inactive means the rest.

How the values were obtained:
Assay in all cases: NCI-60 one-dose screen, 48 h (100 = growth as untreated, 0 = no growth, -100 = all killed)
Conditions in all cases: 10 µM unless noted
SR leukemia = test system: SR leukemia
RPMI-8226 leukemia = test system: RPMI-8226 leukemia
OVCAR-5 ovarian = test system: OVCAR-5 ovarian
OVCAR-4 ovarian = test system: OVCAR-4 ovarian
SK-OV-3 ovarian = test system: SK-OV-3 ovarian
IGROV1 ovarian = test system: IGROV1 ovarian
OVCAR-3 ovarian = test system: OVCAR-3 ovarian
HS 578T breast = test system: HS 578T breast
NCI/ADR-RES ovarian = test system: NCI/ADR-RES ovarian
OVCAR-8 ovarian = test system: OVCAR-8 ovarian

Measured: growth

O=c1oc2c([nH]c3ccc4ccccc4c32)c2ccccc12
inactive: SR leukemia 102% | RPMI-8226 leukemia 103% | OVCAR-5 ovarian 112% | OVCAR-4 ovarian 109% | SK-OV-3 ovarian 107% | IGROV1 ovarian 118% | OVCAR-3 ovarian 109% | HS 578T breast 104% | NCI/ADR-RES ovarian 104%

O=C(c1ccncc1)N1N=C(c2ccc(Cl)cc2)CC1c1c[nH]c2ccccc12 (stereo not given)
inactive: SR leukemia 57.5% | OVCAR-8 ovarian 98.5% | OVCAR-5 ovarian 105% | SK-OV-3 ovarian 84.2% | IGROV1 ovarian 79.3% | OVCAR-3 ovarian 95.5% | HS 578T breast 101% | NCI/ADR-RES ovarian 97%

COc1ccc(/C(=N\O)c2cc(OC)c(OC)c(OC)c2)c(OC)c1N
inactive: RPMI-8226 leukemia 24.2% | OVCAR-8 ovarian 18% | OVCAR-5 ovarian 47.8% | OVCAR-4 ovarian 42.9% | SK-OV-3 ovarian 43% | IGROV1 ovarian 46.1% | NCI/ADR-RES ovarian 18.2%
active: OVCAR-3 ovarian -25.1% | HS 578T breast 7.51%

CCN(CC)CCCC(C)N=c1cc(Nc2cc(=NC(C)CCCN(CC)CC)c3cc(OC)ccc3o2)oc2ccc(OC)cc12 (stereo not given)
inactive: HS 578T breast 27.5%
active: RPMI-8226 leukemia -38.3% | OVCAR-8 ovarian -1.52% | OVCAR-5 ovarian -28.3% | OVCAR-4 ovarian -48.8% | SK-OV-3 ovarian 7.55% | IGROV1 ovarian -5.22% | OVCAR-3 ovarian -20.8% | NCI/ADR-RES ovarian 3.48%

CN(C)c1ccc(-c2ccc(-c3ccc(C(=N)N)cn3)o2)cc1
active: RPMI-8226 leukemia -43.4% | OVCAR-8 ovarian -54.7% | OVCAR-5 ovarian -25% | OVCAR-4 ovarian -17.3% | SK-OV-3 ovarian -24.4% | IGROV1 ovarian -26.8% | OVCAR-3 ovarian -96.7%

Clc1cccc(Cl)c1Cn1c(-c2cncs2)nc2ccccc21
inactive: RPMI-8226 leukemia 56.7% | OVCAR-8 ovarian 87% | OVCAR-5 ovarian 94% | OVCAR-4 ovarian 82.1% | SK-OV-3 ovarian 96.3% | IGROV1 ovarian 82.6% | OVCAR-3 ovarian 90.5% | HS 578T breast 97% | NCI/ADR-RES ovarian 73%

CC[C@H](C)[C@H]1NC(=O)[C@@H](N[C@](C)(O)[C@@H](N)CC(C)C)[C@@H](C)OC(=O)[C@H](Cc2ccc(OC)cc2)N(C)C(=O)[C@@H]2CCCN2C(=O)[C@H](CC(C)C)NC(=O)[C@@H](C)C(=O)[C@H](C(C)C)OC(=O)C[C@@H]1O
inactive: NCI/ADR-RES ovarian 37.4%
active: RPMI-8226 leukemia -33% | OVCAR-8 ovarian -13.6% | OVCAR-5 ovarian -14.9% | OVCAR-4 ovarian -6.08% | SK-OV-3 ovarian -13% | IGROV1 ovarian -13.4% | OVCAR-3 ovarian -20.8% | HS 578T breast -4.99%

Nc1c(C(=O)Nc2cccc(C(F)(F)F)c2)sc2nc3c(cc12)CCCCCC3
active: OVCAR-8 ovarian -37.4% | SK-OV-3 ovarian 2.08% | OVCAR-3 ovarian 0.0711%
inactive: SR leukemia 21.1% | OVCAR-5 ovarian 12.8% | IGROV1 ovarian 14.6% | HS 578T breast 29.5% | NCI/ADR-RES ovarian 12%

COc1ccc(/C=C2\CCCC3=C2NC(C)=NC3c2ccc(OC)c(OC)c2)cc1OC (stereo not given)
active: RPMI-8226 leukemia -25.8% | OVCAR-8 ovarian 3.09% | OVCAR-5 ovarian 4.73% | SK-OV-3 ovarian 6.97% | OVCAR-3 ovarian 2.97%
inactive: OVCAR-4 ovarian 21% | IGROV1 ovarian 24.4% | HS 578T breast 59% | NCI/ADR-RES ovarian 11.2%

N#CC1=C(N)OC2=C(C(=O)CCC2)C1c1ccco1 (stereo not given)
inactive: RPMI-8226 leukemia 100% | OVCAR-8 ovarian 103% | OVCAR-5 ovarian 104% | OVCAR-4 ovarian 106% | SK-OV-3 ovarian 98.2% | IGROV1 ovarian 107% | OVCAR-3 ovarian 113% | HS 578T breast 115% | NCI/ADR-RES ovarian 103%

C=CCOc1ccc(/C(O)=C2\C(=O)C(=O)N(c3nccs3)C2c2ccccc2F)cc1 (stereo not given)
inactive: RPMI-8226 leukemia 136% | OVCAR-8 ovarian 102% | OVCAR-5 ovarian 122% | OVCAR-4 ovarian 81.3% | SK-OV-3 ovarian 109% | OVCAR-3 ovarian 93.5% | HS 578T breast 104% | NCI/ADR-RES ovarian 119%
active: IGROV1 ovarian 3.7%

CC/C(=C(\c1ccc(O)cc1)c1ccc(OCCN(C)CCN(C)C(=O)CCC(=O)c2c(C)[nH]c(/C=C3\N=C(c4ccc[nH]4)C=C3OC)c2C)cc1)c1ccccc1
inactive: SR leukemia 58.6% | OVCAR-8 ovarian 89.9% | OVCAR-5 ovarian 99.6% | SK-OV-3 ovarian 111% | IGROV1 ovarian 81.6% | OVCAR-3 ovarian 89.1%

Cn1cc(C=O)c2ccccc21
inactive: RPMI-8226 leukemia 98.4% | OVCAR-8 ovarian 95.2% | OVCAR-5 ovarian 101% | OVCAR-4 ovarian 101% | SK-OV-3 ovarian 101% | IGROV1 ovarian 88.6% | OVCAR-3 ovarian 106% | HS 578T breast 107% | NCI/ADR-RES ovarian 100%

O=C(COc1ccccc1)N1N=C(c2ccc(Cl)cc2)CC1c1c[nH]c2ccccc12 (stereo not given)
inactive: SR leukemia 10.8% | OVCAR-8 ovarian 70.4% | OVCAR-5 ovarian 112% | SK-OV-3 ovarian 81.4% | IGROV1 ovarian 30.2% | OVCAR-3 ovarian 77.9% | HS 578T breast 93.7% | NCI/ADR-RES ovarian 83%

CCN(Cc1ccc(CN(CC)C(=O)C(Br)Br)cc1)C(=O)C(Br)Br
active: OVCAR-3 ovarian 8.57%
inactive: RPMI-8226 leukemia 14.2% | OVCAR-8 ovarian 20.4% | OVCAR-5 ovarian 71.1% | OVCAR-4 ovarian 32.1% | SK-OV-3 ovarian 79.8% | IGROV1 ovarian 46.4% | HS 578T breast 38.1% | NCI/ADR-RES ovarian 39.7%

CN(C)c1nc(N)c(N=O)c(N)n1
inactive: RPMI-8226 leukemia 110% | OVCAR-8 ovarian 114% | OVCAR-5 ovarian 111% | OVCAR-4 ovarian 108% | SK-OV-3 ovarian 99.2% | IGROV1 ovarian 110% | OVCAR-3 ovarian 101% | HS 578T breast 106% | NCI/ADR-RES ovarian 122%

COc1cc(/C=C/C(=O)c2ccc(NC(=O)CN3CCN(c4cc5c(cc4F)c(=O)c(C(=O)O)cn5C4CC4)CC3)cc2)cc(OC)c1OC
inactive: OVCAR-5 ovarian 16.9% | OVCAR-4 ovarian 16.4% | SK-OV-3 ovarian 33.3% | HS 578T breast 76.8% | NCI/ADR-RES ovarian 98.2%
active: RPMI-8226 leukemia -18.8% | OVCAR-8 ovarian 4.74% | IGROV1 ovarian -1.19% | OVCAR-3 ovarian -25.8%

COc1ccc(/C=N/NC(=O)Cn2c(Cc3cccc4ccccc34)nc3ccccc32)cc1
inactive: RPMI-8226 leukemia 88.3% | OVCAR-8 ovarian 93.7% | OVCAR-5 ovarian 96% | OVCAR-4 ovarian 104% | SK-OV-3 ovarian 106% | IGROV1 ovarian 108% | OVCAR-3 ovarian 101% | HS 578T breast 95.8% | NCI/ADR-RES ovarian 93.6%

COc1cc(Cn2c(-c3nonc3N)nc3ccccc32)ccc1C
inactive: RPMI-8226 leukemia 19.2% | OVCAR-8 ovarian 31.6% | OVCAR-5 ovarian 34% | OVCAR-4 ovarian 62.6% | SK-OV-3 ovarian 29.9% | IGROV1 ovarian 47.6% | HS 578T breast 22.5% | NCI/ADR-RES ovarian 21.2%
active: OVCAR-3 ovarian -34.7%

CC1Cc2c(N(C)C)ncnc2N(C)c2ccc(Cl)cc21 (stereo not given)
inactive: RPMI-8226 leukemia 31.3% | OVCAR-8 ovarian 45.9% | OVCAR-5 ovarian 73.8% | OVCAR-4 ovarian 49.7% | SK-OV-3 ovarian 46.3% | IGROV1 ovarian 57.5% | NCI/ADR-RES ovarian 25.9%
active: OVCAR-3 ovarian 5.13% | HS 578T breast -1.26%

O=C(CN1CCN(c2cc3c(cc2F)c(=O)c(C(=O)O)cn3C2CC2)CC1)Nc1ccc(C(=O)/C=C/c2ccccc2)cc1
inactive: OVCAR-5 ovarian 82.6% | OVCAR-4 ovarian 86.4% | SK-OV-3 ovarian 93.6% | IGROV1 ovarian 42.9% | OVCAR-3 ovarian 54.9% | HS 578T breast 51.9%
active: RPMI-8226 leukemia 2.45% | OVCAR-8 ovarian 6.3%

NC(N)=NC(N)=Nc1ccccc1-c1ccccc1
inactive: RPMI-8226 leukemia 112% | OVCAR-8 ovarian 113% | OVCAR-5 ovarian 110% | OVCAR-4 ovarian 110% | SK-OV-3 ovarian 123% | IGROV1 ovarian 110% | OVCAR-3 ovarian 117% | HS 578T breast 109% | NCI/ADR-RES ovarian 117%

Cc1cc(-c2ccccc2)c(C)n1Cc1ccc(Cl)cc1
inactive: RPMI-8226 leukemia 44.1% | OVCAR-8 ovarian 47.2% | OVCAR-5 ovarian 64.5% | OVCAR-4 ovarian 61.6% | SK-OV-3 ovarian 62.2% | IGROV1 ovarian 50.4% | OVCAR-3 ovarian 27.3% | HS 578T breast 50.6%

COC(=O)c1ccc2nc(-c3cc4ccccc4n3C)n(CCCCOc3cc4c(cc3OC)C(=O)N3CCC[C@H]3C=N4)c2c1
inactive: OVCAR-8 ovarian 16.5% | SK-OV-3 ovarian 30.1% | NCI/ADR-RES ovarian 29.5%
active: RPMI-8226 leukemia -32.9% | OVCAR-5 ovarian -1.18% | OVCAR-4 ovarian -24% | IGROV1 ovarian -68.2% | OVCAR-3 ovarian -40.2% | HS 578T breast -62.5%

CCOC(=O)[C@H](CSSc1ncnc2cc[nH]c12)NC(=O)[C@@H](C)c1ccc2cc(OC)ccc2c1
active: SK-OV-3 ovarian 8.34%
inactive: SR leukemia 18.9% | OVCAR-8 ovarian 20.7% | OVCAR-5 ovarian 27.3% | IGROV1 ovarian 41.3% | OVCAR-3 ovarian 25.4% | HS 578T breast 59% | NCI/ADR-RES ovarian 18.6%

CCN(CC)S(=O)(=O)c1ccc2[nH]c(=O)cc(C(=O)Nc3ccc(OC)cc3OC)c2c1
inactive: RPMI-8226 leukemia 108% | OVCAR-8 ovarian 109% | OVCAR-5 ovarian 100% | OVCAR-4 ovarian 115% | SK-OV-3 ovarian 108% | IGROV1 ovarian 34.4% | OVCAR-3 ovarian 118% | HS 578T breast 103% | NCI/ADR-RES ovarian 99.6%

Nc1c(C(=O)Nc2c(Cl)cccc2Cl)sc2nc3c(cc12)CCCCC3
inactive: SR leukemia 16.7% | OVCAR-8 ovarian 51.8% | OVCAR-5 ovarian 79.8% | SK-OV-3 ovarian 56.6% | IGROV1 ovarian 73% | OVCAR-3 ovarian 52.8% | HS 578T breast 59% | NCI/ADR-RES ovarian 53.5%

Nc1c(C(=O)Nc2cccc(C(F)(F)F)c2)sc2nc3c(cc12)CCCCC3
active: SK-OV-3 ovarian -21.4% | IGROV1 ovarian -17.4% | OVCAR-3 ovarian 3.45%
inactive: SR leukemia 33.3% | OVCAR-8 ovarian 21.3% | OVCAR-5 ovarian 35.5% | NCI/ADR-RES ovarian 17.1%

CCO/C=N/NC(=O)c1ccncc1
inactive: RPMI-8226 leukemia 108% | OVCAR-8 ovarian 108% | OVCAR-5 ovarian 103% | OVCAR-4 ovarian 109% | SK-OV-3 ovarian 109% | IGROV1 ovarian 108% | OVCAR-3 ovarian 106% | HS 578T breast 105% | NCI/ADR-RES ovarian 111%

CC(C)C[C@H](NC(=O)[C@H](Cc1ccccc1)n1ccc(N2CCCCC2)cc1=O)B(O)O
inactive: OVCAR-8 ovarian 31.8% | OVCAR-5 ovarian 39.3% | OVCAR-4 ovarian 39.3% | SK-OV-3 ovarian 53.9% | IGROV1 ovarian 46.2% | HS 578T breast 22%
active: RPMI-8226 leukemia -10.5% | OVCAR-3 ovarian -29.3%
